# FLuc counter – inhibits or activates purified firefly luciferase, miR-21 counter-screen. P08659. purified FLuc, Km substrates, luminescence inhibition. Potency, µM (top dose mostly 57.5 µM), inactives show top-dose activity change, negative = inhibition, usual class: inhibitors. 360,000 tested, 6.9% active;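 also: plate controls were vehicle for no effect and reference inhibitor for full effect; nearly all actives have a fitted effect of over 55% in size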
# Target sequence (P08659 whole entry, looked up): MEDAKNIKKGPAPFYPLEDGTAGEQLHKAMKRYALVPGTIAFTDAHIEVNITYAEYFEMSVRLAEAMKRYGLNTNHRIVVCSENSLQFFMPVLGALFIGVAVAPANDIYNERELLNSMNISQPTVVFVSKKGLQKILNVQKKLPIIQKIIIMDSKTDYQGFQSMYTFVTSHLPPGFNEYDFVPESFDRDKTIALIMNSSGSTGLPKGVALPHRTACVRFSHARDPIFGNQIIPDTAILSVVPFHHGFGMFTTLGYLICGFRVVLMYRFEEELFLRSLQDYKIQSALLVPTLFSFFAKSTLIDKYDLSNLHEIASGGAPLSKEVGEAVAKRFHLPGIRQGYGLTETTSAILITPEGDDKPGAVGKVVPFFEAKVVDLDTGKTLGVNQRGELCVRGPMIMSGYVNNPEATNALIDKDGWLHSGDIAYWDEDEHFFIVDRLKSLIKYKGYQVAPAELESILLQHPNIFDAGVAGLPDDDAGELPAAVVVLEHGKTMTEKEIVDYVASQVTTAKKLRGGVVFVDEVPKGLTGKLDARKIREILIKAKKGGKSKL
#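 Biochemical qHTS of compounds, final roughly 60 µM downward over six points, against 10 nM purified firefly luciferase using Km concentrations of substrates (10 uM D-luciferin, 10 uM ATP) in Tris acetate pH 7.5 buffer; luminescence output.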
# ELG1 genotox – genotoxicity induction in ELG1-luciferase HEK293T cells; AID 504466; HEK293T ELG1-luciferase reporter, luminescence, 16 h; Potency, µM (highest dose often 46 µM), for inactives: top-dose activity change, positive = activation, hits mostly activators; 330,000 tested, 1.3% active; also: % of control where 0% means no effect; nearly all actives have a fitted effect of over 60% in size
#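 Reporter readout depends on ELG1 protein level, which increases with genetic stress. After 16 hr compound exposure at 37 °C, luciferase activity was quantified using ONE-Glo.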
# SMN2 splice up – SMN2 splice variant enhancement | AID 1458 | 210,000 tested, 2.8% active | HEK293 SMN2-luciferase splicing reporter, luminescence, 30-36 h | Potency, µM (doses to about 46.1 µM), inactives show at the top dose activity change, positive = activation, actives largely listed as activators; also: % of control where 0% means no effect; nearly all actives have a fitted effect of over 55% in size
#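 qHTS luciferase splicing reporter: luminescence rises when SMN2 exon 7 is included in transfected HEK293 cells. Compound exposure lasted 30-36 h at 37C, with 4.5 mM final sodium butyrate as control, followed by a ONE-Glo read.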
# Rab9 promoter act – Rab9 promoter activation | Huh7 Rab9 promoter-luciferase reporter, luminescence, 24 h | Potency, µM (highest dose often 9.22 µM), for the others: top-dose activation, negative = inhibition, actives largely listed as activators | 320,000 tested, 2.8% active | AID 485297; also: % of control where 0% means no effect; nearly all actives have a fitted effect of over 60% in size
#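 Measured in stably transfected Huh7 cells bearing a Rab9 promoter–luciferase construct: 24 h compound treatment at 37 °C, followed by luminescence detection.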
# NPC1 prom act – NPC1 promoter activation; AID 485313; Potency, µM (titrated, usually from 9.22 µM), without a hit: top-dose activation, hits mostly activators; Huh7 NPC1 promoter luciferase reporter, 24 h; 320,000 tested, 2.4% active; also: % of control where 0% means no effect; nearly all actives have a fitted effect of over 60% in size
#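 Cells: Huh7 expressing luciferase under the NPC1 promoter, 1500/well. Seeded 2 h, compound added, incubated 24 h at 37 °C. Luciferase reagent, 10 min ambient, then luminescence.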
# Active calls of the source: *; ? = inconclusive; nt = no result given; [ ] = remark or other dose. Compounds with a hit are over-represented: about 7.4% of the library has one in this group of screens. Calls follow the shape of the dose curve; as a rule, active = well fitted curve in the direction sought with a large enough effect; inconclusive = small, poorly fitted or top-dose-only effect, or another doubt; inactive = no such curve, though single readings can be large; an effect the other way counts as inactive or inconclusive. Potency is read from the fitted curve at half-maximal effect.
SMILES,FLuc counter,ELG1 genotox,SMN2 splice up,Rab9 promoter act,NPC1 prom act
CCCCC(=O)Nc1ccc2c(c1)nc1n2CCSC1,24µM*,7.3µM*,?,3.5µM*,3.5µM*
CCCNC(=O)c1cc(-c2ccc(Br)cc2)on1,?,?,?,2.2µM*,2.2µM*
CC1(C)CC(=O)C2=C(C1)N(CCN1CCOCC1)C1=C(C(=O)CC(C)(C)C1)C2c1ccc(Cl)c([N+](=O)[O-])c1,-2%,-1%,-6%,-2%,-5%
COCCn1c(-c2ccc(OC)cc2)nc2ccccc21,19µM*,-2%,4%,1%,1%
O=C(CNC(=O)c1ccc(Cl)cc1Cl)OCc1nc2ccccc2s1,?,-8%,8%,10%,0%
O=C(O)c1nnsc1COCc1ccccc1,nt,nt,1%[9.22 µM],nt,nt
Cc1ccc(C(C)C)c(OCC(=O)Nc2ccc(O)c(-c3nc4cc(Cl)ccc4o3)c2)c1,-16%,nt,6%,nt,nt
CN(C)c1ccc(S(=O)(=O)N(C)C)cc1NC(=O)Cc1cccc2ccccc12,3%,-19%,nt,0%,1%
O=C(Cc1ccccc1)Nc1ccc(NC(=O)c2cccs2)cc1,2%,6%,25%,25%,3%
O=C(CCN1C(=O)/C(=C/c2ccc(F)cc2)SC1=S)N[C@@H](CO)Cc1ccccc1,1%,-3%,nt,-3%,-12%
CCc1nc2c(cnn2-c2ccc(Cl)cc2)c(=O)n1-c1ccc(OC)c(Cl)c1,2%,nt,-2%,nt,nt
CCCCOc1ccc(CNC(=O)c2cc3n(n2)CCCN(Cc2ccc(C)cc2)C3=O)cc1,-19%,nt,nt,nt,nt
Cc1ccc(C(=O)NC2CCC(C)CC2)s1 (configuration not stated),?,?,nt,0.4µM*,0.89µM*
Cc1cc(=O)n(CC(=O)Nc2cc(Cl)ccc2C)c(C(C)C)n1,0%,-2%,-4%,3%,-2%
CCN1CCN(c2cc(C)c3cc(NC(=O)c4ccncc4)ccc3n2)CC1,-2%,-7%,-12%,1%,0%
COc1ccc(C(=O)OCC(=O)NC2CC2)cc1[N+](=O)[O-],8%,2%,5.6µM*,0%,-2%
CC(C)c1nnc(NC(=O)Cc2cccs2)s1,2%,4%,-12%,1%,-1%
CCN(C(=O)C1CCC(CNS(=O)(=O)c2cccc3nsnc23)CC1)c1ccccc1 (configuration not stated),3%,nt,-19%,nt,nt
Cc1ccc(COc2cccc3cc(-c4noc(-c5ccc(C)cc5)n4)c(=O)oc23)cc1,0%,nt,8%,nt,nt
O=C(c1cc(-c2ccc(Br)cc2)n[nH]1)N1CCN(C(=O)c2ccccc2Br)CC1,-19%,-1%[9.26 µM],nt,0%,2%
CN(C)/C=N/C(=S)Nc1ccc(Cl)cc1,13µM*,?,11µM*,?,30%
COC(=O)c1ccc(Oc2nc3c(c(=O)n(C)c(=O)n3C)n2Cc2ccc(Cl)c(Cl)c2)cc1,-2%,nt,-16%,nt,nt
C=CCN=C1NN=C(c2cc(C)n(CC=C)c2C)CS1,0.34µM*,?,-54%,-13%,-4%
CC(=O)N1CCC(N(CCCOC(C)C)S(=O)(=O)c2ccc([N+](=O)[O-])cc2)CC1,-2%,2%,nt,4%,12%
CCOc1ccc2nc(NC(=O)CSC3=NCCS3)sc2c1,15µM*,?,6%,?,?
SMILES,FLuc counter,ELG1 genotox,SMN2 splice up,Rab9 promoter act,NPC1 prom act
COc1ccc(-c2nc3n(c2C)Cc2ccccc2-3)cc1,2.4µM*,13µM*,nt,?,2.5µM*
Cc1ccc(NC(=O)c2oc3ccccc3c2NC(=O)C2CCCO2)cc1C (configuration not stated),?,7%,13µM*,2.5µM*,2.8µM*
COc1ccc(OCC(=O)Nc2ccc(C)cc2)cc1,?,18%,9%,3%,-2%
Cc1ccccc1NC(=O)CSc1n[nH]c(-c2ccccn2)n1,0%,-3%,nt,-5%,6%
COc1ccc(C(=O)N2CCc3cc(OC)c(OC)cc3C2COc2ccccc2OC)cc1 (configuration not stated),1%,nt,nt,nt,nt
CCc1cccc(CC)c1NC(=O)CN(C)S(=O)(=O)c1ccc2c(c1)n(C)c(=O)c(=O)n2C,0%,nt,0%,nt,nt
COc1cccc(CN(C)C(=O)CNC(=O)c2ccc3c(c2)OCO3)c1OC,-2%,-3%,nt,0%,1%
CSc1ccc(/C=N/NC(=O)c2cccc(O)c2)cc1,4.3µM*,?,?,3.5µM*,?
COc1nccnc1NS(=O)(=O)c1ccc(N)cc1,0%,-1%,nt,0%,-3%
CCN(CC)C(=O)Cn1cc(S(=O)(=O)CC(=O)Nc2ccc(F)cc2F)c2ccccc21,0%,1%,nt,1%,1%
C/C(N)=C(/C#N)C(=O)CSc1nnc(-c2ccc3c(c2)OCO3)o1,0.27µM*,0.58µM*,1.1µM*,0.1µM*,0.28µM*
NC(N)=Nc1nc(C2COc3ccccc3O2)cs1 (configuration not stated),3.4µM*,?,4.5µM*,1.3µM*,1.6µM*
Cc1ccc2nc(NCc3ccccc3)c3nncn3c2c1,-7%,nt,-2%,nt,nt
COc1ccc(C)cc1NC(=O)c1nnn(Cc2cccc(Br)c2)c1N,-5%,nt,-13%,nt,nt
O=C(Nc1nc2ccc(Cl)cc2s1)c1cccc(N2C(=O)CCC2=O)c1,1.3µM*,?,nt,?,15%
CCOc1ccc(C(=O)Nc2cccc(C(=O)O)c2C)cc1Cl,3.4µM*,-10%,0.5µM*,?,?
CC(=O)Nc1ccc2c(c1)OCCOCCOc1cc(NC(C)=O)ccc1OCCO2,5%,-6%,nt,8%,0%
CCCOc1nc(SCCC)nc2c1cnn2-c1ccccc1,4%,2%,nt,-2%,-3%
COc1cccc(NC(=O)NC2CCCCCCC2)c1,11µM*,?,nt,?,3.5µM*
COc1ccc(CN2CCNC(=O)C2CC(=O)N(C)CC2CCOCC2)cc1C (configuration not stated),0%,4%,nt,2%,-2%
COc1ccc(C(=O)NNC2=CC(=O)CC(C)(C)C2)cc1,2%,3%,-7%[1.84 µM],-1%,-11%
Nc1cnn([C@@H]2O[C@H](CO)[C@@H](O)[C@H]2O)c(=O)n1,nt,nt,22µM*,nt,nt
Cc1ccc(OCCOc2cccc(Br)c2)c([N+](=O)[O-])n1,?,?,18µM*,?,?
COc1ccc(NC(=O)CSc2n[nH]c(-c3ccccc3)n2)cc1S(N)(=O)=O,12µM*,2%,nt,2%,-5%
CCc1ccc(/C=C2/SC(=S)N(CCC(=O)Nc3ccc(C(=O)O)cc3)C2=O)cc1,0.85µM*,-4%,nt,-6%,19%
CCOC(=O)c1ccc(NC(=O)N2CCc3ccccc32)cc1,1.9µM*,8.2µM*,16µM*,1.8µM*,1.8µM*
COc1ccc(/C=N/Nc2nncc3ccccc23)c(OC)c1,9.5µM*,?,13µM*,?,?
Cc1ccccc1CNC(=O)Cn1cc2c(n1)-c1c(oc(C(=O)N3CCCC3)c1C)CC2,-13%,nt,nt,nt,nt
Cc1ccc(C)n1-c1ccc(-c2nnco2)cc1,-16%,10%,7%,2%,0%

# Screening results as filed in PubChem BioAssay.
